SENP8 block-1 – SENP8 protease inhibitors, primary screen, biochemical, luminescence; Sentrin-specific protease 8 (Homo sapiens), Q96LD8; purified SENP8, Z-RLRGG-aminoluciferin cleavage; inhibition, % at 10 µM; hit rate 1.2% among 330,000; AID 2540, 2010; in the data active = inhibition above about 50%
Target sequence (Q96LD8 whole entry, looked up): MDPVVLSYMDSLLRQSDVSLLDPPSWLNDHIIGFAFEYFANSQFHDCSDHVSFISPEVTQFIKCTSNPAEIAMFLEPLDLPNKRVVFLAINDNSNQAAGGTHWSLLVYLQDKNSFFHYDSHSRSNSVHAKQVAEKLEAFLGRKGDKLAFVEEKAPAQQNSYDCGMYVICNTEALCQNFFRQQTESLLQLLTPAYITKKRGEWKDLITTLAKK
SENP8 block-2 – human SENP8 protease inhibitors, primary screen, biochemical, fluorescence, Nedd8 protein substrate, uHTS | inhibition, % at 20 µM | AID 602440, 2012 | recombinant SENP8 | hit rate 0.64% among 360,000; in the data active = inhibition mostly above about 40%, no sharp cut-off; inactive = mostly below about 27%
SENP6 inh – SENP6 protease inhibitors, primary screen, biochemical, luminescence, uHTS | Recombinant SENP6 catalytic domain, aminoluciferin luminescence | inhibition, % at 10 µM | hit rate 1.8% among 330,000 | AID 2599, 2010;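 active = inhibition above about 50% at the single tested dose, limit read from the data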;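 also: plate controls were DMSO wells with enzyme for no effect and DMSO wells lacking enzyme for full effect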
PPC-1+TRAIL kill – compounds killing PPC-1 cancer cells with TRAIL present, primary screen, TRAIL potentiator project, ATPLite luminescence, uHTS. hit rate 0.41% among 220,000. PPC-1 cells + TRAIL, ATPLite viability luminescence. cell killing (% activity), % at 4 µM or 5 µM. AID 1443, 2008;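 active = cell killing above 50% in the first pass at 4 µM, then a duplicate retest at 5 µM averaging 50% or more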;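 also: plate controls were cells with TRAIL plus DMSO for no effect and medium-only wells lacking cells for full effect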
C8 TRAIL sens – viability loss with TRAIL in NB7+C8 cells, primary screen, TRAIL sensitizer project, cell-based, ATPlite luminescence; inhibition (viability loss, TRAIL sensitization), % at 10 µM; hit rate 1% among 360,000;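 active = compounds causing at least 50% loss of cell viability in the single-dose screen, relative to plate controls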
SENP7 block – SENP7 protease inhibitors, primary screen, biochemical, luminescence, uHTS | Sentrin-specific protease 7 (Homo sapiens), Q9BQF6 | recombinant SENP7, Z-RLRGG-aminoluciferin luminescence, 40 min | inhibition, % at 5 µM | hit rate 1.5% among 330,000;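 active = inhibition above about 50% at the single test dose, limit read from the data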;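 also: plate controls were DMSO with enzyme for no effect and no enzyme buffer wells for full effect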
SENP8 conf – SENP8 protease inhibitors, retest, confirmation, biochemical, luminescence, single concentration; shares compounds with SENP7 block; Recombinant SENP8, Z-RLRGG-aminoluciferin luminescence, 60 min; inhibition, % at 12.5 µM; hit rate 40% among 6,200; AID 488912, 2010;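 active = mean inhibition across replicates above about 50%, limit read from the data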
SENP6 conf – SENP6 protease inhibitors, confirmation, biochemical, luminescence, single concentration | hit rate 58% among 6,200 | recombinant SENP6, Z-RLRGG-aminoluciferin luminescence | AID 488915, 2010 | inhibition, % at 12.5 µM | shares compounds with SENP7 block
SENP7 confirm – SENP7 protease inhibitors, retest, confirmation, biochemical, luminescence, single concentration | shares compounds with SENP7 block | recombinant SENP7, Z-RLRGG-aminoluciferin luminescence, 40 min | inhibition, % at 12.5 µM | hit rate 69% among 6,200 | AID 488917, 2010
Casp3 SENP sel – caspase-3 protease inhibitors, confirmation, selectivity assay for SENP inhibitor project, biochemical, single concentration | shares compounds with SENP7 block | purified caspase-3, Z-DEVD-aminoluciferin luminescence, 60 min | inhibition, % at 12.5 µM | hit rate 60% among 6,200;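 active = mean inhibition above about 50%, limit read from the data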;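 also: plate controls were enzyme with DMSO for no effect and wells without caspase-3 for full effect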
Target sequence (P42574 28-227 limits assumed): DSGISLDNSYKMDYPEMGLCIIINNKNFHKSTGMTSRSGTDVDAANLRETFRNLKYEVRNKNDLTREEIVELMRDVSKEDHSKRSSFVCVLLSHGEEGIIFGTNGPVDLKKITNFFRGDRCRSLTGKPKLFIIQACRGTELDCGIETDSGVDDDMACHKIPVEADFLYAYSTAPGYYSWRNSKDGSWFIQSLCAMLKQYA
SENP luc ctr – interferes with luciferase luminescence in SENP counter-screen; inhibition, % at 12.5 µM; Pre-incubated SENP8/Z-RLRGG-aminoluciferin, luciferase luminescence interference; shares compounds with SENP7 block; hit rate 39% among 6,200;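 active = mean inhibition above about 50% when retested at one dose, limit read from the data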;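 also: plate controls were DMSO wells with completed reaction for no effect and substrate without enzyme for full effect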
Active calls of the source: *; i = inactive; . = not tested or not shown. Sampled rows, rich in hits. Any-hit rate of the full collection: about 3%.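 The calls were made as follows, unless noted: active = mean inhibition above about 50% in the one-dose retest (limit read from the data); inactive = the rest.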

SMILES	SENP8 block-1	SENP8 block-2	SENP6 inh	PPC-1+TRAIL kill	C8 TRAIL sens	SENP7 block	SENP8 conf	SENP6 conf	SENP7 confirm	Casp3 SENP sel	SENP luc ctr
Cc1ccc(O)c(-c2cc(-c3ccccc3F)[nH]n2)c1	57*	23	62*	22	11	55*	66*	72*	92*	28	14
CC(C)C(NS(=O)(=O)c1ccccc1)C(=O)OCc1cc([N+](=O)[O-])cc2c1OCOC2 (stereo not given)	.	6	.	16	-10	.	.	.	.	.	.
O=C1NC[C@H](CCCCN2C[C@H](Cc3ccc(O)cc3)N(CC3CCCCC3)C(=O)C2=O)N(Cc2ccccc2)C1=O	.	8	.	.	-1	.	.	.	.	.	.
COc1ccc(C(=O)N2CCCC(c3cc(C(=O)Nc4ccccc4)no3)C2)cc1 (stereo not given)	.	8	.	.	-12	.	.	.	.	.	.
O=C(O)c1ccc(COc2cccc(CO)c2)cc1	64*	16	74*	6	1	86*	1	70*	93*	93*	74*
O=C(O)c1cccc(NC(=O)c2ccc(COc3ccc(Cl)cc3)cc2)c1	53*	2	70*	.	-27	29	44	43	59*	8	15
c1ccc(-c2cc3ccccc3[nH]2)cc1	30	-388	39	.	11	21	.	.	.	.	.
O=C(NCC1CC1)c1ccc2c3n(nc2c1)-c1ccc(Cl)cc1CO3	12	-93	19	.	40	4	.	.	.	.	.
O=C(/C=C/Nc1ccccc1C(=O)O)c1cccs1	82*	-51	92*	9	-3	21	4	96*	102*	98*	93*
Cc1cc2ccccc2nc1-c1ccccc1F	.	0	.	.	-3	.	.	.	.	.	.
O=C(COC(=O)c1ccc([N+](=O)[O-])o1)Nc1ccc2c(c1)OCO2	13	22	8	.	-5	18	.	.	.	.	.
Cc1ccc(N(CC(=O)Nc2cccc(Cl)c2C)S(C)(=O)=O)cc1	12	0	-5	.	-6	3	.	.	.	.	.
O=C(N/N=C/c1cccc(OC2CSC2)c1)c1ccccc1O	3	-397	5	27	16	-9	.	.	.	.	.
O=C(Nc1ccc2c(c1)CCC2)c1cc2ccccc2o1	45	7	77*	-6	29	68*	61*	65*	87*	48	58*
Nc1ccc2c(c1)C(=O)c1ccccc1C2=O	31	9	53*	.	10	4	55*	50*	80*	54*	8
ClC(=C\c1ccccc1)/C=N/N1CCN(c2ccccn2)CC1	-13	8	26	33	-16	54*	5	6	17	31	5
CCn1c(SCC(=O)NC2CCCC2)nnc1-c1cccnc1	-4	9	-12	.	17	-10	.	.	.	.	.
Clc1ccc(-c2cc(CSc3ccccc3)on2)cc1	-7	21	5	19	7	25	.	.	.	.	.
CN1CCN(c2ccc(NC(=O)c3cccs3)cc2)CC1	28	1	54*	10	17	39	25	24	72*	82*	47
Cc1cccc(NC(=O)CCC(=O)N2CCOCC2)n1	3	12	8	.	2	8	.	.	.	.	.
Cn1cccc1C(=O)OCc1cc(Cl)cc2c1OCOC2	45	10	75*	3	-20	51*	70*	72*	90*	47	65*
Cc1ccc(C(=O)Nc2ccc(O)cc2C(=O)O)cc1	35	12	63*	20	25	42	62*	58*	83*	75*	64*
CC(=O)Nc1ccc(S(=O)(=O)Nc2nc3ccccc3nc2N2CCc3ccccc3C2)cc1	7	-276	11	27	6	14	.	.	.	.	.
COc1cccc(C(=O)Nc2nc3ccccc3s2)c1	86*	-17	90*	.	29	91*	90*	91*	99*	83*	60*
O=c1c(Cl)c(NCCCO)cnn1-c1nc2ccccc2[nH]1	50	-358	62*	19	5	69*	59*	56*	85*	89*	36
SMILES	SENP8 block-1	SENP8 block-2	SENP6 inh	PPC-1+TRAIL kill	C8 TRAIL sens	SENP7 block	SENP8 conf	SENP6 conf	SENP7 confirm	Casp3 SENP sel	SENP luc ctr
Cc1cccc(/C(N)=N/OC(=O)c2cccc3ccccc23)c1	76*	-132	87*	.	92*	87*	86*	85*	96*	72*	82*
c1cncc(Nc2nc(-c3cccnc3)cs2)c1	-5	18	7	7	-3	8	.	.	.	.	.
O=C(Nc1ccc2nsnc2c1)N1CCCCC1	3	i	13	3	0	1	.	.	.	.	.
O=C(O)c1ccc(N/N=C/c2cccc(C(F)(F)F)c2)cc1	66*	-55	74*	.	-2	46	80*	70*	95*	25	90*
O=C(O)c1ccc(S(=O)(=O)NN=Cc2c[nH]c3ccccc23)cc1	.	28	.	.	-22	.	.	.	.	.	.
CC(=O)Nc1ccc2nc(NC(=O)c3ccc([N+](=O)[O-])s3)sc2c1	41	.	64*	5	.	22	6	8	4	20	-1
Oc1ccccc1O	14	12	-14	.	35	-5	.	.	.	.	.
COc1cc(C(=O)OCC(=O)NC2CCCCC2)cc(OC)c1OC	-9	15	-15	.	3	1	.	.	.	.	.
CCC(CC)C(=O)Nc1nnc(S(=O)(=O)Nc2ccccc2C)s1	-3	13	-1	.	9	-10	.	.	.	.	.
Nc1cc(C2CCCC2)nn1-c1ccccc1	32	5	62*	7	26	41	38	39	77*	81*	55*

Compound activity (PubChem)
